Source: PubChem BioAssay AID1851 (National Center for Advancing Translational Sciences (NCATS), 2009)
The whole screen tested about 16,000 compounds, of which about 4,000 (25%) were called active. Inconclusive results (about 26%) are left out. The list is a sample of the results. Unmarked numbers belong to inactive results. The call rests on the fitted dose curve; in most records, active means well fitted curve in the direction sought with a large enough effect; inconclusive means small, poorly fitted or top-dose-only effect, or effect the other way; inactive means no such curve, though single readings can be large or run the other way.

target: Cytochrome P450 2C9 (Homo sapiens) (UniProt P11712); experiment: Cytochrome panel assay with activity outcomes; conditions: recombinant CYP, pro-luciferin dealkylation, luminescence, p450-cyp2c9; series mostly up to 57.1 µM
On the % scale 0 is the no-effect control and ±100 the full control effect.

Cytochrome P450 2C9 (Homo sapiens), sequence (P11712 whole entry, looked up): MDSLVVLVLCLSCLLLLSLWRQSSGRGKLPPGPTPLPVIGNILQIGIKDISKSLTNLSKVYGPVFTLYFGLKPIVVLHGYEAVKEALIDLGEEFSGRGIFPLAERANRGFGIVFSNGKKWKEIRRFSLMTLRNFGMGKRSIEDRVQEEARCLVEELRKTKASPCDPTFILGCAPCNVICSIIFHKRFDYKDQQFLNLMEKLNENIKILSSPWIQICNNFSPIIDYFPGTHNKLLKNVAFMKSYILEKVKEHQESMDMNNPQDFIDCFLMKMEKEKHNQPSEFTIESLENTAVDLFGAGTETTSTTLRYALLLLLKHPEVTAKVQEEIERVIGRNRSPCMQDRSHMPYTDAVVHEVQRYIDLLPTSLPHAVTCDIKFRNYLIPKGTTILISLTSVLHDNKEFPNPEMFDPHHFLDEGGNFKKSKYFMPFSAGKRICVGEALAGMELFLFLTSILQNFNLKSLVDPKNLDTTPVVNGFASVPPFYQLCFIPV

| SMILES | activity, negative = inhibition | AC50 |
| --- | --- | --- |
| Cc1cc2c(s1)CCCCC(=O)N2 |  | inactive |
| N#CCCn1c(=O)cnc2cnc(Oc3ccccc3)nc21 |  | inactive |
| CC(C)(C)N1C(=O)[C@H]2[C@H]3[C@H](O)[C@H](O)C/C(=N/NC(=O)OCc4ccccc4)[C@@H]3CC[C@@H]2C1=O | 29.2% [at 11.4 µM] |  |
| Cn1c(SCc2nc3ccccc3n2CCO)nc2ccccc21 |  | inactive |
| COc1ccc(C(=O)N2CCC3(CCCN(Cc4ccccc4OC)C3)CC2)cc1 |  | inactive |
| CCC(=O)c1ccc(OCC(O)CN2CCCCC2)cc1 (stereo not given) |  | inactive |
| CCC(C)NC(=O)C1CCN(C(=O)c2ccccc2)CC1 (stereo not given) |  | inactive |
| Cc1noc(C)c1-c1cc(Nc2ccccc2)ncn1 | -12.1% [at 2.29 µM] |  |
| Cc1onc(-c2c(Cl)cccc2Cl)c1C(=O)N1CCc2ccccc2C1 |  | 3.16 µM (active) |
| COc1ccc2nc(NC(=O)C3CCN(S(=O)(=O)c4cccc5nsnc45)CC3)sc2c1 |  | inactive |
| C[C@@H](CN1CCC(Cc2ccccc2)CC1)[C@@H](O)c1ccc(O)cc1 |  | inactive |
| C/C(=N/S(=O)(=O)c1ccc(Cl)c(Cl)c1)OCC(C)(C)C | 6.28% [at 11.4 µM] |  |
| Cc1ccc(N2C(=O)CC(c3ccsc3)C3=C2CC(C)(C)CC3=O)cc1 (stereo not given) |  | 3.98 µM (active) |
| CCCCN(c1ccccc1)c1ncnc2c1cnn2C | 1.33% [at 11.4 µM] |  |
| CC(C)(C)NC[C@H](O)c1cc(O)cc(O)c1 |  | inactive |
| O=C(OCc1nc2ccccc2s1)c1ccc(Br)s1 |  | 4.47 µM (active) |
| O=c1c(-c2ccc(Cl)cc2)[n+]([O-])c2ccccc2n1OCc1ccccn1 |  | inactive |
| Cc1sc(NC(=O)C2CCCCC2)c(C#N)c1-c1ccccc1 |  | 15.8 µM (active) |
| Cc1ccc(/C=N/NC(=O)Cn2nccc2C)o1 |  | inactive |
| N#CCCn1c(=O)c(CCc2ccccc2)nc2cnc(Oc3ccccc3)nc21 |  | 7.94 µM (active) |
| O=C(Nc1ccccc1)N1CC[C@@]2(CCCN(C(=O)c3cc(C(F)(F)F)cc(C(F)(F)F)c3)C2)C1 |  | inactive |
| Cc1ccc(C(C(=O)NC2CCCCC2)N2CCN(C(=O)c3ccco3)CC2)cc1 (stereo not given) |  | inactive |
| Cc1ccc(-n2ncc(N(C)C)c(Cl)c2=O)cc1 |  | inactive |
| CN(C)c1ncc2nc(CCc3ccccc3)c(=O)n(CCc3ccccc3)c2n1 |  | 12.6 µM (active) |
| O=C(c1cnccn1)N1CCC2(CCCN(Cc3nccs3)C2)CC1 |  | 15.8 µM (active) |

| SMILES | activity, negative = inhibition | AC50 |
| --- | --- | --- |
| O=C(O)c1c(-c2c3ccc(=O)cc-3oc3cc(O)ccc23)cc2ccccc2c1-c1ccccc1 | 13% [at 11.4 µM] |  |
| O=C(Nc1cccc(-c2cn3cccnc3n2)c1)c1ccco1 |  | 12.6 µM (active) |
| O=C(c1cnccn1)N1CCC2(CC1)CCN(C(c1ccccc1)c1ccccc1)CC2 |  | inactive |
| O[C@@](CCN1CCCCC1)(c1ccccc1)C1CCCCC1 |  | inactive |
| N#CCCSC(=S)[C@H]1CCCC1=N | -3.69% [at 11.4 µM] |  |
| CN(C(=O)CC(NC(=O)c1ccccc1)(c1ccccc1)c1ccccc1)c1ccccc1 |  | 15.8 µM (active) |
| O=C1c2ccccc2C(=O)N1CCCCN(C(=O)c1cccc([N+](=O)[O-])c1)c1ccc(Cl)cc1 |  | 7.08 µM (active) |
| CCCOc1ccc(C(=O)OCCN(CC)CC)cc1N |  | inactive |
| COc1cccc(Cn2c(=O)c(-c3ccccc3)nc3cnc(N4CCN(C)CC4)nc32)c1 |  | inactive |
| CN(Cc1ccco1)c1ccnc(-c2cccnc2)n1 | 16.4% [at 2.29 µM] |  |
| Cc1noc(C)c1C(=O)N1CCC[C@@]2(CCN(C(=O)NC(C)C)C2)C1 |  | inactive |
| N#Cc1ccc(CN2CC3(CCN(C(=O)c4cccc(F)c4)CC3)C2)cc1 |  | inactive |
| C/C=C\C[C@H](C)[C@H](O)[C@H]1C(=O)N[C@@H](CC)C(=O)N(C)CC(=O)N(C)[C@@H](CC(C)C)C(=O)N[C@@H](C(C)C)C(=O)N(C)[C@@H](CC(C)C)C(=O)N[C@@H](C)C(=O)N[C@@H](C)C(=O)N(C)[C@@H](CC(C)C)C(=O)N(C)[C@@H](CC(C)C)C(=O)N(C)[C@@H](C(C)C)C(=O)N1C |  | inactive |
| C#CCN(C)Cc1ccccc1 |  | inactive |
| COc1cccc(-c2cc3nc(-c4ccccc4)cc(N4CCC5(CC4)OCCO5)n3n2)c1 |  | 2.82 µM (active) |
| OCCNc1nc(NCCC2=CCCCC2)nc(N2CCOCC2)n1 |  | 14.1 µM (active) |
| Cc1nonc1NC(=O)N1CCCC1 |  | inactive |
| Cc1ccc(Sc2nc(C)cc(C)c2S(C)(=O)=O)cc1 |  | 3.55 µM (active) |
| COC(=O)c1ccc(CSc2nc3cc(Cl)ccc3s2)o1 |  | 3.55 µM (active) |
| O=C(COc1ccc(-c2ccccc2)cc1)N/N=C/c1ccccc1Br |  | 4.47 µM (active) |
| Cn1c2c(c(=O)n(C)c1=O)CN(CCN1CCNCC1)CN2 |  | inactive |
| CC(=O)CC(=O)Nc1ccc2ccccc2c1 | 21.1% [at 11.4 µM] |  |
| Cc1cc(C)n2nc(-c3sccc3-n3cccc3)cc2n1 |  | inactive |
| O=C(O)CP(=O)(O)O |  | inactive |
| c1ccc(-c2noc(CSc3nnnn3C3CCCCC3)n2)cc1 |  | 3.55 µM (active) |

| SMILES | activity, negative = inhibition | AC50 |
| --- | --- | --- |
| O=C(NCC1CCC(C(=O)O)CC1)OCc1ccccc1 (stereo not given) |  | inactive |
| O=C(NCCCn1ccnc1)c1ccc(Br)c(S(=O)(=O)N2CCOCC2)c1 |  | 0.708 µM (active) |
| CCCCCCCC/C=C\CCCCCCCC(=O)NCCc1ccc(O)c(O)c1 |  | 1.58 µM (active) |
| Cc1ccc(NNS(=O)(=O)c2ccc(C)cc2)cc1 |  | 8.91 µM (active) |
| Cc1ccccc1-n1ncc2c(SCC(=O)N3c4ccccc4CC3C)ncnc21 (stereo not given) |  | 10 µM (active) |
| S=c1[nH]nc(CCc2ccccc2)n1Cc1ccccc1 |  | 7.94 µM (active) |
| COc1cccc(Cn2c(=O)c(-c3cc(F)cc(F)c3)nc3cnc(N4CCNCC4)nc32)c1 |  | 7.94 µM (active) |
| O=C(N/N=C/c1ccco1)c1ccc(Br)o1 |  | inactive |
| COc1ccc(NC(=O)N2CC3(CCN(S(C)(=O)=O)CC3)C2)cc1 |  | inactive |
| C1CCN(CC[C@@H]2CCCCN2)CC1 | 12.5% [at 11.4 µM] |  |
| Cn1cc(-c2nc3cnc(Oc4ccccc4)nc3n(CCC#N)c2=O)c2ccccc21 |  | inactive |
| CC1CN(C(=O)COc2ncnc3ccccc23)CC(C)O1 (stereo not given) |  | inactive |
| Cc1ccccc1Cn1c(Cc2ccccc2)nc2ccccc21 |  | 5.01 µM (active) |
| CN1[C@@H](CC(=O)c2ccccc2)CCC[C@@H]1C[C@@H](O)c1ccccc1 |  | inactive |
| c1ccc2cc(Sc3ncnc4c3oc3ccccc34)ccc2c1 |  | 10 µM (active) |
| C[C@@H](C[N+](C)(C)C)OC(N)=O |  | inactive |
| CCn1c(=O)c2c(O)cc(=O)oc2c2ccccc21 |  | inactive |
| CC(=O)OC[C@@H]1O[C@@H](O/N=C2/C[C@@H](O)[C@@H](O)[C@@H]3[C@H]4C(=O)N(c5ccc(F)cc5F)C(=O)[C@@H]4CC[C@H]23)[C@H](OC(C)=O)[C@H](OC(C)=O)[C@@H]1OC(C)=O | 29.1% [at 11.4 µM] |  |
| CC(=O)NC(CCS(C)(=O)=O)C(=O)Nc1c(F)cccc1F (stereo not given) |  | inactive |
| CCNc1ncc2nc(-c3cccs3)c(=O)n(C[C@H]3CCCO3)c2n1 |  | inactive |
| Cc1ccc(C(=O)NNC(=O)CSc2nnc3c(n2)[nH]c2ccc(F)cc23)cc1 |  | 5.62 µM (active) |
| COc1ccccc1N1CCN(CCN2C(=O)CC3(CCCC3)CC2=O)CC1 |  | inactive |
| Cc1ccccc1CN1C2=NCCN2C(=O)C2=C1CCN(Cc1ccccc1)C2 | -1.36% [at 11.4 µM] |  |
| COc1cccc(Cn2c(=O)c(CCc3ccccc3)nc3cnc(OC)nc32)c1 |  | 6.31 µM (active) |
| C[N+]1(C)C[C@@H](O)C[C@@H]1C(=O)[O-] |  | inactive |

| SMILES | activity, negative = inhibition | AC50 |
| --- | --- | --- |
| O=C(c1cc(C(F)(F)F)cc(C(F)(F)F)c1)N1CCC[C@@]2(CCN(Cc3ccncc3)C2)C1 |  | 0.0794 µM (active) |
| CCCNC(=O)c1cc2c(C(F)(F)F)nn(C)c2s1 |  | inactive |
| Cc1nn(C)c(Cl)c1NC(=O)OCc1ccc(F)cc1 |  | inactive |
| CN(C)C(=O)c1ccc(-c2cncnc2-n2ccnc2)cc1 | 12.6% [at 2.29 µM] |  |
| O=c1n(CCCN2CCN(c3cccc(Cl)c3)CC2)nc2ccccn12 |  | inactive |
| N[C@@H](COP(=O)(O)O)C(=O)O |  | inactive |
| CS(=O)(=O)N1CCC2(CC1)CN(C(=O)Nc1cccc(C#N)c1)C2 |  | inactive |
| CCCCc1c2ccccc2nc2[nH]c3ccccc3c12 |  | inactive |
| CC(N)=NCc1cccc(CN)c1 |  | inactive |
| Fc1ccc(COc2ccc(Br)cc2CNCc2ccncc2)cc1 |  | 3.98 µM (active) |
| CSc1nncn1/N=C/c1ccc2c(c1)OCO2 |  | inactive |
| COC(=O)c1c(NC(=O)c2ccco2)sc2c1CCC2 |  | 2.82 µM (active) |
| COc1cccc(-c2nccc(NCc3ccccc3)n2)c1 | -19.2% [at 2.29 µM] |  |
| O=C(O)[C@H](/C=C\c1ccccc1)c1ccccc1 | -17.8% [at 11.4 µM] |  |
| COc1cccc(CN2C(=O)N(C(C)C)C(N(O)C(=O)NC(C)C)C2(C)C)c1OC (stereo not given) |  | 15.8 µM (active) |
| Cc1c(Cl)c([N+](=O)[O-])nn1Cc1ccc(C(=O)N/N=C\c2cccc(Br)c2)o1 |  | 5.62 µM (active) |
| Cc1ccc(OCCCC(=O)NCc2ccco2)cc1 |  | 14.1 µM (active) |
| Cc1noc(C)c1-c1nccc(N2CCOCC2)n1 | 7.39% [at 2.29 µM] |  |
| CCN(CC)CCCNC(=O)CC1Sc2ccccc2NC1=O (stereo not given) |  | inactive |
| Cc1cc(-c2ccccc2)nnc1NCCN1CCOCC1 | 4.93% [at 25.6 µM] |  |
| COc1cccc(NC(=O)c2cc(-c3cccnc3)nc3c(Cl)cccc23)c1 |  | 0.794 µM (active) |
| COc1cccc(-c2cc(NCc3cccs3)ncn2)c1 | -10.2% [at 2.29 µM] |  |
| COc1ccccc1CN1CC2(CCN(S(C)(=O)=O)CC2)C1 |  | inactive |
| Cc1nc2cnc(Oc3cccc(Cl)c3)nc2n(C[C@H]2CCCO2)c1=O |  | inactive |
| O=C(O)CCCSc1ccccc1 | 14.8% [at 11.4 µM] |  |
